# Source: PubChem BioAssay (NCI)
# About 83,000 compounds went through this panel and 20% of them were active in at least one assay; those are over-represented in the sample as a whole.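 Method: cells in 96-well plates; compound added at one concentration; 48 h incubation; percent growth measured; values under 10 scored active.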 Calls of active or inactive are those of the source.
# Test system: RXF 393 renal
# Experiment: NCI-60 one-dose screen, 48 h (100 = growth as untreated, 0 = no growth, -100 = all killed)
# Conditions: 10 µM unless noted
row,SMILES,growth
1,C[C@]12CCc3sc(-c4ccc(Cl)cc4)nc3C1=CC[C@@H]1[C@@H]2CC[C@]2(C)C(=O)CC[C@@H]12,-36.9% (active)
2,C=CCC1(CC)C(=O)NC(=S)NC1=O,110% (inactive)
3,O=C(CF)N(O)c1ccc(/C=C/c2ccccc2)cc1,50.7% (inactive)
4,COc1ccc(/C=C(/C(=O)N2CCCC2)c2cc(OC)c(OC)c(OC)c2)cc1N,11.2% (inactive)
5,Nc1nc(N)c(-c2ccc(Cl)c(Cl)c2)c(/C=C/c2ccc(S(=O)(=O)F)cc2)n1,90.6% (inactive)
6,Nc1c(Br)cc([N+](=O)[O-])cc1[N+](=O)[O-],106% (inactive)
7,Oc1ccc(O)c2c1C1(Cl)C(Cl)=C(Cl)C2(Cl)C1(Cl)Cl,29.8% (inactive)
8,CN(C)P1(N(C)C)=NP(N(C)C)(N(C)C)=NP(N(C)C)(N(C)C)=N1,109% (inactive)
9,CCCCNCCc1ccccn1,113% (inactive)
10,CNC(=O)Oc1cccc(OC)c1,111% (inactive)
11,C=C=[CH][Sn]([c]1ccccc1)([c]1ccccc1)[c]1ccccc1,-83.5% (active)
12,NC(=O)SCC(=O)Nc1ccc([As](=O)(O)O)cc1,95.7% (inactive)
13,C[C@]12CC[C@H]3[C@@H](C[C@@H]4N=C(c5ccc(O)cc5)S[C@@]45C[C@H](O)CC[C@]35C)[C@@H]1CC[C@@H]2O,-46.3% (active)
14,CC1(C)N=C(N)N=C(N)N1c1ccc(CCCCc2ccc(S(=O)(=O)F)cc2)cc1,43.2% (inactive)
15,Nc1c(Br)cc2c3c(cccc13)-c1ccccc1-2,80.2% (inactive)
16,COc1cc2c(cc1OC)CN(C)C(C)C2 (stereo unspecified),118% (inactive)
17,c1ccc2nc(OCCN3CC3)ccc2c1,59.1% (inactive)
18,CC1(C)N=C(N)N=C(N)N1c1ccc(CNC(=O)Nc2ccc(S(=O)(=O)F)c(Cl)c2)c(Cl)c1,50.6% (inactive)
19,c1ccc(-c2ccc3ccccc3[o+]2)cc1,97.4% (inactive)
20,CSc1ccccc1NP1(=O)OCC(C)([N+](=O)[O-])CO1 (stereo unspecified),97.6% (inactive)
21,CC1COC(=O)C1 (stereo unspecified),103% (inactive)
22,C[CH2][Pb]([CH2]C)([CH2]C)[O]C(=O)COc1ccccc1,7.08% (active)
23,COc1ccc(/C=C\c2cc(OC)c(OC)c(OC)c2)cc1N/C=C\C(=O)c1c[nH]c2ccccc12,29.2% (inactive)
24,CCCC(C)(C)c1ccc2c(c1)OC(C)(C)[C@@H]1CC=C(C)C[C@@H]21,108% (inactive)
25,OC1(c2ccc(Cl)cc2Cl)c2ccccc2C2=NCCN21 (stereo unspecified),-13% (active)
26,CC1(CF)NC(=O)NC1=O (stereo unspecified),121% (inactive)
27,O=C(Nc1ccc(S(=O)(=O)F)cc1)Oc1ccccc1,95.3% (inactive)

# Test system: SF-268 CNS
# Experiment: as above
# Conditions: 10 µM unless noted
row,SMILES,growth
1,Fc1ccc(C2=NN(c3ccccc3)C(c3sc(N(CCCl)CCCl)nc3Cl)C2)cc1 (stereo unspecified),86.5% (inactive)
2,CC[C@H](C)[C@H](NC(=O)Nc1ccccc1)C(=O)N(C)[C@H](C[C@@H](OC(C)=O)c1nc(C(=O)N[C@@H](Cc2ccccc2)C[C@H](C)C(=O)OC)cs1)C(C)C,18.8% (inactive)
3,c1ccc(CCN2CCCCC2Cc2ccccc2)cc1 (stereo unspecified),99.4% (inactive)
4,CC(=O)O[C@H]1CCC2(C)C(=CCC3C2CCC2(C)/C(=N/OC(=O)c4ccc(N(CCCl)CCCl)cc4)CCC32)C1 (stereo partly specified),5.4% (active)
5,O=C(N/N=C/c1ccc(N(CCCl)CCCl)cc1)c1cc(=O)[nH]c(=O)[nH]1,95.2% (inactive)
6,O=[As]c1ccc(C(=O)c2ccc(Oc3ccccc3)cc2)cc1 (stereo unspecified),-89.2% (active)
7,Cc1cc(NC(=O)NCCOc2ccc(N3C(N)=NC(N)=NC3(C)C)cc2Cl)ccc1S(=O)(=O)F,29% (inactive)
8,COc1ccc2c(c1)NC1=C(C(=O)OC1)C2c1cc(OC)c(OC)c(OC)c1 (stereo unspecified),22.6% (inactive)
9,C=CCc1ccc(OC(=O)Cc2ccccc2)c(OC)c1,107% (inactive)
10,CC(C)(O)/C=C/C(=O)[C@](C)(O)[C@H]1[C@H](O)C[C@@]2(C)[C@@H]3CC=C4[C@@H](C=C(O)C(=O)C4(C)C)[C@]3(C)C(=O)C[C@]12C,-27.5% (active)
11,C[C@]12CCc3sc(-c4ccc(Cl)cc4)nc3C1=CC[C@@H]1[C@@H]2CC[C@]2(C)C(=O)CC[C@@H]12,64.4% (inactive)
12,C=CCC1(CC)C(=O)NC(=S)NC1=O,101% (inactive)
13,NC(Cc1ccc2c(c1)OCO2)c1ccc2c(c1)OCO2 (stereo unspecified),103% (inactive)
14,O=C(CF)N(O)c1ccc(/C=C/c2ccccc2)cc1,42.5% (inactive)
15,COc1ccc(/C=C(/C(=O)N2CCCC2)c2cc(OC)c(OC)c(OC)c2)cc1N,47.5% (inactive)
16,Nc1nc(N)c(-c2ccc(Cl)c(Cl)c2)c(/C=C/c2ccc(S(=O)(=O)F)cc2)n1,97.4% (inactive)
17,Nc1c(Br)cc([N+](=O)[O-])cc1[N+](=O)[O-],97.7% (inactive)
18,Oc1ccc(O)c2c1C1(Cl)C(Cl)=C(Cl)C2(Cl)C1(Cl)Cl,44.7% (inactive)
19,CN(C)P1(N(C)C)=NP(N(C)C)(N(C)C)=NP(N(C)C)(N(C)C)=N1,105% (inactive)
20,CCCCNCCc1ccccn1,107% (inactive)

row,SMILES,growth
1,CNC(=O)Oc1cccc(OC)c1,118% (inactive)
2,C=C=[CH][Sn]([c]1ccccc1)([c]1ccccc1)[c]1ccccc1,-69% (active)
3,NC(=O)SCC(=O)Nc1ccc([As](=O)(O)O)cc1,100% (inactive)
4,C[C@]12CC[C@H]3[C@@H](C[C@@H]4N=C(c5ccc(O)cc5)S[C@@]45C[C@H](O)CC[C@]35C)[C@@H]1CC[C@@H]2O,48.6% (inactive)
5,CC1(C)N=C(N)N=C(N)N1c1ccc(CCCCc2ccc(S(=O)(=O)F)cc2)cc1,30% (inactive)
6,Nc1c(Br)cc2c3c(cccc13)-c1ccccc1-2,87.7% (inactive)
7,COc1cc2c(cc1OC)CN(C)C(C)C2 (stereo unspecified),96% (inactive)
8,CC(C)C1c2ccc(O)cc2Oc2nc(N)c(C#N)c(N)c21 (stereo unspecified),112% (inactive)
9,c1ccc2nc(OCCN3CC3)ccc2c1,96.6% (inactive)
10,CC1(C)N=C(N)N=C(N)N1c1ccc(CNC(=O)Nc2ccc(S(=O)(=O)F)c(Cl)c2)c(Cl)c1,26.5% (inactive)
11,c1ccc(-c2ccc3ccccc3[o+]2)cc1,88.7% (inactive)
12,CSc1ccccc1NP1(=O)OCC(C)([N+](=O)[O-])CO1 (stereo unspecified),105% (inactive)
13,CC1COC(=O)C1 (stereo unspecified),109% (inactive)
14,C[CH2][Pb]([CH2]C)([CH2]C)[O]C(=O)COc1ccccc1,-10.1% (active)
15,COc1ccc(/C=C\c2cc(OC)c(OC)c(OC)c2)cc1N/C=C\C(=O)c1c[nH]c2ccccc12,15.1% (inactive)
16,CCCC(C)(C)c1ccc2c(c1)OC(C)(C)[C@@H]1CC=C(C)C[C@@H]21,93% (inactive)
17,OC1(c2ccc(Cl)cc2Cl)c2ccccc2C2=NCCN21 (stereo unspecified),103% (inactive)
18,CC1(CF)NC(=O)NC1=O (stereo unspecified),104% (inactive)
19,O=C(Nc1ccc(S(=O)(=O)F)cc1)Oc1ccccc1,102% (inactive)
